Screens: PubChem BioAssay, several laboratories
GALR2 antag: GALR2 (human) receptor antagonism | O43603 | GALR2-expressing cells, antagonist mode | inhibition, % at 4 µM | hit rate 0.39% among 140,000; in the data active means inhibition above about 27%;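 further: cells stimulated with galanin 1-16 at roughly its EC80; 0% = agonist challenge control and 100% = basal control without agonist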
GALR2 agonist: GALR2 (human) receptor agonism; O43603; GALR2-expressing cells, agonist activation read-out; hit rate 0.48% among 140,000; activation, % (test concentration not listed); AID 803; in the data active means activation above about 5%, passing the limit was not always enough;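 further: 0% = vehicle buffer wells and 100% = reference agonist at full effect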
S1P2 antag: antagonists of human S1P2 receptor; O95136; cell-based S1P2 antagonist assay, inhibition at 5 uM; inhibition, % at 5 µM; hit rate 0.21% among 97,000; AID 736; in the data active means inhibition above about 45%;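 further: CRE beta-lactamase reporter cells expressing human S1P2 stimulated with S1P; 0% = agonist at EC80 alone and 100% = agonist plus reference antagonist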
Target sequence (O95136 whole entry, looked up): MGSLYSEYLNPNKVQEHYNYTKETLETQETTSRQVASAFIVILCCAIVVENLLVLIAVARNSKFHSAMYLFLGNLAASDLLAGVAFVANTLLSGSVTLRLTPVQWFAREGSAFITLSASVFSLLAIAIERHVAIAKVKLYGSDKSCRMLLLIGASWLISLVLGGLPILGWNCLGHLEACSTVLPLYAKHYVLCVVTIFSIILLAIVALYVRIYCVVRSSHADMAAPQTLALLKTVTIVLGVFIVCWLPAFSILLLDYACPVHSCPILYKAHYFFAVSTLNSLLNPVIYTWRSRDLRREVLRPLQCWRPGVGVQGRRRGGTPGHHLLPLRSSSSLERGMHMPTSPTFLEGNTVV
S1P2 agonist: S1P2 (human) receptor agonism; O95136; S1P2-expressing cell line, agonist reporter read-out; activation, % at 4.5 µM; hit rate 0.46% among 97,000; AID 729; in the data active means activation above about 16%;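 further: 0% = vehicle low control and 100% = maximal reference agonist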
Phagocytosis inh: blocks phagocytosis by macrophages. J774A.1 macrophage IgG-bead phagocytosis, imaging. inhibition, % at 5 µM. hit rate 0.07% among 110,000;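 active means inhibition above the mean of the plate negative controls plus 5 SD, cut at about 13% in these data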;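 further: phagocytic index as fraction of beads internalized from green versus red external bead signal; plate controls were DMSO negative control for no effect and cytochalasin-D positive control for full effect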
GALR2 ag confirm: confirmation of human galanin receptor 2 (GALR2) agonists | shares compounds with GALR2 agonist | GALR2-expressing cells, agonist activation | activation, % at 5.6 µM | hit rate 10% among 460; in the data active means activation above about 8.4%;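 further: 0% = buffer-only vehicle wells and 100% = full reference agonist response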
BLA act counter: activates beta-lactamase reporter in GALR2 agonist counterscreen; shares compounds with GALR2 agonist; CHO NFAT-bla reporter, beta-lactamase FRET activation; activation, % at 5.6 µM; hit rate 10% among 460; AID 865;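 active means activation above the screen-wide mean activation plus 3 SD, cut at about 8% in these data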;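 further: 0% = DMSO with PBS wells and 100% = thapsigargin positive control wells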
Active calls of the source: *; . = no result given. A selection: hits, their analogues and other compounds. The true share with any hit is near 1.3%.

SMILES | GALR2 antag | GALR2 agonist | S1P2 antag | S1P2 agonist | Phagocytosis inh | GALR2 ag confirm | BLA act counter
COc1cccc(-n2c(SCc3cc(=O)oc4cc(O)c(O)cc34)nc3ccccc3c2=O)c1 | 9 | 2 | . | . | -6 | . | .
Cc1cccc(C)c1Nc1nnc(SC(C)C(=O)Nc2c(C)n(C)n(-c3ccccc3)c2=O)s1 (configuration not stated) | -1 | 0 | . | . | -2 | . | .
COc1ccc(-c2nc(N)n(C(=O)c3ccccc3Cl)n2)cc1 | -5 | -1 | . | . | 0 | . | .
Cc1cccc(CN(CC(=O)N/N=C/c2cccs2)S(=O)(=O)c2ccc(Cl)cc2)c1 | 6 | 0 | -6 | -9 | . | . | .
NC(=O)C1CC(=O)N(c2ccc(OCC(=O)Nc3cccc(C(F)(F)F)c3)cc2)C1 (configuration not stated) | -9 | 8 | -26 | -2 | 0 | -1 | -1
CCOC(=O)c1c(C#N)c(SCC(=O)Nc2ccc(OC)cc2)nc2c1CN(CC)CC2 | -1 | 67* | 4 | -2 | 0 | 0 | -1
COc1ccccc1[C@@H]1C(c2cccc(Cl)c2)=NN(c2ccccc2)[C@H]1C(=O)N1CCOC1=O | 8 | 30* | . | . | . | 13* | 22*
O=C(NNS(=O)(=O)c1ccccc1[N+](=O)[O-])c1cccc([N+](=O)[O-])c1 | 3 | -1 | . | . | -2 | . | .
Cc1ccc(S(=O)(=O)N(C)C)cc1NC(=O)CCNC(=O)c1ccccc1Cl | -11 | 0 | . | . | -2 | . | .
COc1cccc(-c2nnc3n2N=C(c2cc(OC)ccc2OC)CS3)c1 | 2 | -1 | -21 | 10 | . | . | .
CCCCn1nc(NC(=O)c2cccs2)c2cc3ccccc3nc21 | 10 | 11 | 13 | 6 | 0 | 2 | 4
O=S(=O)(c1cccc2ccccc12)n1nnc2ccccc21 | -14 | 94* | -14 | -4 | . | -1 | -2
Cc1cc(C)nc(/N=C(\N)N2CCCCCC2)n1 | -6 | 17* | . | . | -1 | -1 | -3
CCOc1ccc(Nc2nc(Cc3nnc(SCC(=O)NCc4ccco4)n3CC)cs2)cc1 | -17 | 12* | -11 | -6 | -2 | 12* | 27*
CCC(C)C1NC(=S)N(C2CCCCC2)C1=O (configuration not stated) | 9 | 0 | -19 | -4 | . | . | .
O=C1[C@@H]2Cc3c([nH]c4ccccc34)[C@@H](c3ccccc3)N2C(=O)[C@@H]2Cc3c([nH]c4ccccc34)[C@@H](c3ccccc3)N12 | 14 | -1 | . | . | . | . | .
COc1cccc(/C=C2/CN(C)CC3=C2OC(N)=C(C#N)C3c2cccc(OC)c2)c1 (configuration not stated) | -11 | -2 | -11 | 0 | . | . | .
CCOC(=O)c1cc(C)sc1/N=C/C1=C(O)CCCC1=O | -10 | 0 | . | . | 8 | . | .
COc1ccc(-c2nnc3n2N=C(c2cccc(Br)c2)CS3)cc1OC | 9 | 9.7* | . | . | -1 | 1 | 0
C#CCNc1cc(C)nc2ncnn12 | 1 | 13* | 13 | -2 | 0 | -1 | -2
O=C(CCCCC(=O)NC1CCCC1)NC1CCCC1 | -9 | -1 | . | . | -3 | . | .
CC1(C)Cc2c(C#N)c(N3CCCC3)nc(-c3ccco3)c2CO1 | -9 | 11 | -36 | 9 | 0 | 2 | 4
O=C(CC12CC3CC(CC(C3)C1)C2)Nc1cccc2ncccc12 | -8 | 23* | -7 | -3 | 0 | 0 | -1
N#C/C(C(=O)N1CCOCC1)=C1/SC(Cc2ccccc2Cl)C(=O)N1c1ccccc1 (configuration not stated) | 4 | 0 | . | . | -3 | . | .
CCCCn1c(SCC(=O)N2CCC(C)CC2)nc2cc(S(N)(=O)=O)ccc21 | -3 | 1 | 17 | -5 | 0 | . | .
SMILES | GALR2 antag | GALR2 agonist | S1P2 antag | S1P2 agonist | Phagocytosis inh | GALR2 ag confirm | BLA act counter
Cc1ccc(C(=O)c2c[nH]c3c(F)cc(F)cc3c2=O)cc1 | 8 | -1 | . | . | -4 | . | .
CCc1cccc(C)c1NC(=O)CCCC(=O)O | -16 | -2 | -12 | -2 | 7 | . | .
O=C(CCSCCc1ccccn1)Nc1ccc(Cl)cn1 | -6 | 11 | 2 | -4 | . | -1 | 0
O=C(Nc1ccccc1F)c1ccc(CSc2ccccc2)o1 | -4 | 0 | . | . | -2 | . | .
c1ccc(-n2nnnc2Oc2cccc3cccnc23)cc1 | -1 | -3 | 16 | -9 | 0 | . | .
Cc1ccc(NC2=C(Cl)C(=O)OC2OC(=O)c2ccco2)cc1 (configuration not stated) | 8 | 35* | -5 | -3 | -1 | -1 | -1
CCN(CC)Cc1c(O)c(Cl)cc2c(C)c(C)c(=O)oc12 | -7 | 2 | 3 | 1 | 0 | . | .
CC(C)c1ccc(/C=N/Nc2cc(N3CCOCC3)nc(N3CCOCC3)n2)cc1 | -5 | 0 | . | . | -8 | . | .
CC1(C)Cc2c(C#N)c(NCc3ccco3)nc(-c3ccco3)c2CO1 | 4 | -2 | . | . | 0 | . | .
COC(C(=O)Nc1ccc(S(=O)(=O)Nc2cccc3ccccc23)cc1)c1ccccc1 (configuration not stated) | 4 | -1 | . | . | 0 | . | .
O=C(Nc1ccccc1-c1nnn(CC(=O)N2CCCc3ccccc32)n1)c1ccc(Cl)cc1 | 5 | 28* | -16 | -3 | . | -1 | -2
COc1ccc(C(=O)Cc2nnc(C)s2)cc1 | -3 | -1 | . | . | -1 | . | .
CC(=O)NC1C(Oc2ccccc2C)OC2COC(c3ccco3)OC2C1O (configuration not stated) | -9 | -1 | . | . | . | . | .
NS(=O)(=O)c1ccc(N2N=C(c3ccccc3)CC2c2ccc(F)cc2)cc1 (configuration not stated) | -10 | 20* | -6 | 5 | 0 | 5 | 11*
O=C(CSc1nnc(CNC(=O)C23CC4CC(CC(C4)C2)C3)n1-c1ccccc1)Nc1ccccc1 | 1 | -1 | . | . | -16 | . | .
CCOc1ccc(C(=O)/C=C/c2cn(CN3CCN(C)CC3)c3ccccc23)cc1 | 12 | 12* | 10 | 4 | . | 2 | 4
CC(C)Cn1c(-c2ccc(Cl)cc2)cnc1SCC(=O)N1CCOCC1 | -1 | 21* | 30 | -2 | . | -1 | -1
COC(=O)c1sccc1NC(=O)CN(C)NS(=O)(=O)c1ccc(F)cc1 | 11 | 10 | -53 | -3 | . | -1 | -1
COc1cc2nc(/C=C/c3cc(OC)c(OC)c(OC)c3)sc2cc1SC | -4 | 14* | . | . | 13 | 6 | 9.0*
Fc1ccc(NCc2cccnc2)cc1 | -14 | 36* | -22 | 4 | -1 | -1 | -1
CCOC(=O)N1CCN(C(=O)C2CCN(S(=O)(=O)c3c(C)cc(C)cc3C)CC2)CC1 | 0 | 18* | 6 | -2 | 2 | -1 | -3
CCOc1cccc(-c2nn(-c3ccccc3)cc2/C=C(/C#N)C(=O)NCCCn2ccnc2)c1 | 8 | 46* | . | . | 1 | 35* | 82*
O=C(Cn1cc(C(F)(F)F)ccc1=O)Nc1cccc(S(=O)(=O)N2CCOCC2)c1 | -7 | -1 | . | . | -5 | . | .
COc1ccc2cc(C(=O)NCc3ccco3)c(=O)oc2c1 | -9 | 1 | -9 | -2 | 0 | . | .
CCOC(=O)c1sc(Nc2ccccc2)nc1C | -7 | 0 | -19 | 0 | -1 | . | .
